Laboratory results reported in ChEMBL document CHEMBL1961873, “Compounds: GSK PKIS; Assays: Nanosyn kinase panel” (2012).

Columns and labels:
[1] = molecular target: Sphingosine kinase 1 (Homo sapiens) (UniProt Q9NYA1); conditions: at 1 µM;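 further: mean SPHK1 inhibition value reported from the GSK PKIS kinase panel screen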
[2] = molecular target: T1, Sphingosine kinase 2 (Homo sapiens) (UniProt Q9NRA0); conditions: at 0.1 µM
T1 sequence (whole entry): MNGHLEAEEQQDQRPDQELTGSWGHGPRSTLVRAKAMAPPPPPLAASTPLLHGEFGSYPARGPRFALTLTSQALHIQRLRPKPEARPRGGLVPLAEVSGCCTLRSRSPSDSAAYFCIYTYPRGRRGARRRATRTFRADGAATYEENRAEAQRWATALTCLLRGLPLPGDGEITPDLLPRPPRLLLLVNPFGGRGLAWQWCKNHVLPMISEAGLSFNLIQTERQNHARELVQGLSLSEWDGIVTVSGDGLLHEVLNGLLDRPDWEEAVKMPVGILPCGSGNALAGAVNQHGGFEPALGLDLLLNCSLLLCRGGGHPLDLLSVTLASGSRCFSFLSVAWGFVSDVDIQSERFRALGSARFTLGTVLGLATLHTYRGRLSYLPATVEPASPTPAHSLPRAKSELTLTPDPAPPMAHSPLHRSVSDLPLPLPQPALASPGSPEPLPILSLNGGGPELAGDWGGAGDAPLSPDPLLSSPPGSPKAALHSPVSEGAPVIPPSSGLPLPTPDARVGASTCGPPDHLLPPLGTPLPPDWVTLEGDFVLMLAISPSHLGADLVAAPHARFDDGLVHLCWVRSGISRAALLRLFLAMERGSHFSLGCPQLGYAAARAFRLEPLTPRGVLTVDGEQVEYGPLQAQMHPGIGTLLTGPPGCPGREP

[3] = molecular target: T1, Sphingosine kinase 2 (Homo sapiens); conditions: at 1 µM
[4] = molecular target: Casein kinase II subunit alpha (Homo sapiens) (UniProt P68400); conditions: at 0.1 µM
Chain of Casein kinase II subunit alpha (Homo sapiens) (P68400 whole entry, looked up): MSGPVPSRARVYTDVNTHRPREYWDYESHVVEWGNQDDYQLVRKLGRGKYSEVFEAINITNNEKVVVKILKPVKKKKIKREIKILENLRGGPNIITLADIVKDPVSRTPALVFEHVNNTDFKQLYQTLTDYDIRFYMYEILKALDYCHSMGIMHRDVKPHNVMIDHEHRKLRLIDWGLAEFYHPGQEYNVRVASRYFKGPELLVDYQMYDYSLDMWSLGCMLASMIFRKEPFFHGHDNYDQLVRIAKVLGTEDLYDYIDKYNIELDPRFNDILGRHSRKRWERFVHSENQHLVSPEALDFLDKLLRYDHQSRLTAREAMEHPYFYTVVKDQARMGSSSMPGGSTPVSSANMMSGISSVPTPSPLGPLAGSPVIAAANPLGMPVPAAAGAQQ

[5] = molecular target: Casein kinase II subunit alpha (Homo sapiens) (UniProt P68400); conditions: at 1 µM
[6] = molecular target: T2, Inhibitor of nuclear factor kappa-B kinase subunit alpha (Homo sapiens) (UniProt O15111); conditions: at 0.1 µM
T2 sequence (whole entry): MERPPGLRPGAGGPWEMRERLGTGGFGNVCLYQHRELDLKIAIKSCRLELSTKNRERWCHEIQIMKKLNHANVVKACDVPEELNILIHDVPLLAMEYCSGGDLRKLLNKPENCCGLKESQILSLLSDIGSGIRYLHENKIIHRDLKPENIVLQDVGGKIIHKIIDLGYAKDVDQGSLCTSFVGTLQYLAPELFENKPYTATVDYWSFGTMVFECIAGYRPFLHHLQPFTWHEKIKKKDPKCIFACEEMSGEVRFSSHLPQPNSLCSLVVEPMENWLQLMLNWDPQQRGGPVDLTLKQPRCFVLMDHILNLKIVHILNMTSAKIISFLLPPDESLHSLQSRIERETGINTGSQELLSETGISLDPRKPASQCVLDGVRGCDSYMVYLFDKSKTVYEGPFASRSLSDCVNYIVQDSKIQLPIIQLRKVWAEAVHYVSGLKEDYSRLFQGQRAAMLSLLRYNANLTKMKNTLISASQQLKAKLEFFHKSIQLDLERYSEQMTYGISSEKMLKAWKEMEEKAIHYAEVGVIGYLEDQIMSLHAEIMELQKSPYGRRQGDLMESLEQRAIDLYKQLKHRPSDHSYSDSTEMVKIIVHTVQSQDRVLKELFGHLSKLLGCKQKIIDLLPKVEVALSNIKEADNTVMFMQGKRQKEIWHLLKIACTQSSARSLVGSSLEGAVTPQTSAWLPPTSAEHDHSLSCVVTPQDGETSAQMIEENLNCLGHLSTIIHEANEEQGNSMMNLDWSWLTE

[7] = molecular target: T2, Inhibitor of nuclear factor kappa-B kinase subunit alpha (Homo sapiens); conditions: at 1 µM
[8] = molecular target: T3, Inhibitor of nuclear factor kappa-B kinase subunit beta (Homo sapiens) (UniProt O14920); conditions: at 0.1 µM
T3 sequence (whole entry): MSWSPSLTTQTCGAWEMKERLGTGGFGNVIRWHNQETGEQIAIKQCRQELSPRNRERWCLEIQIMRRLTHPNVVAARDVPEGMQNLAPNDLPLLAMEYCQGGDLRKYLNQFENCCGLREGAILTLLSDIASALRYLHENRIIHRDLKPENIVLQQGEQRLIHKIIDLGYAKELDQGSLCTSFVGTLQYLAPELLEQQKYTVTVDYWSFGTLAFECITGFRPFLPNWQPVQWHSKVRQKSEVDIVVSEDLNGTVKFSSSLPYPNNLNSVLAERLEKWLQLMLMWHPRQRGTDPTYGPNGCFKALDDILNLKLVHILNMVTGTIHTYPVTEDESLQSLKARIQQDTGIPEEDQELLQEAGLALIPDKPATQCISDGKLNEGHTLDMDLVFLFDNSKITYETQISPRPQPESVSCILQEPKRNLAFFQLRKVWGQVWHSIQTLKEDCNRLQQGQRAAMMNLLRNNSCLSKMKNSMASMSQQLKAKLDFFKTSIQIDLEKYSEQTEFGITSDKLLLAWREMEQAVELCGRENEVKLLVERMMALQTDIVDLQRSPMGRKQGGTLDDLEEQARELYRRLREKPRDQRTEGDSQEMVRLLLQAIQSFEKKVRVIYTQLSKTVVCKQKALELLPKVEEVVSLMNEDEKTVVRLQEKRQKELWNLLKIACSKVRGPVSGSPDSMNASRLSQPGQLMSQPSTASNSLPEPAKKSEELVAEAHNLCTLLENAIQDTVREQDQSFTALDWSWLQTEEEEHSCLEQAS

[9] = molecular target: T3, Inhibitor of nuclear factor kappa-B kinase subunit beta (Homo sapiens); conditions: at 1 µM
[10] = molecular target: T4, Inhibitor of nuclear factor kappa-B kinase subunit epsilon (Homo sapiens) (UniProt Q14164); conditions: at 0.1 µM
T4 sequence (whole entry): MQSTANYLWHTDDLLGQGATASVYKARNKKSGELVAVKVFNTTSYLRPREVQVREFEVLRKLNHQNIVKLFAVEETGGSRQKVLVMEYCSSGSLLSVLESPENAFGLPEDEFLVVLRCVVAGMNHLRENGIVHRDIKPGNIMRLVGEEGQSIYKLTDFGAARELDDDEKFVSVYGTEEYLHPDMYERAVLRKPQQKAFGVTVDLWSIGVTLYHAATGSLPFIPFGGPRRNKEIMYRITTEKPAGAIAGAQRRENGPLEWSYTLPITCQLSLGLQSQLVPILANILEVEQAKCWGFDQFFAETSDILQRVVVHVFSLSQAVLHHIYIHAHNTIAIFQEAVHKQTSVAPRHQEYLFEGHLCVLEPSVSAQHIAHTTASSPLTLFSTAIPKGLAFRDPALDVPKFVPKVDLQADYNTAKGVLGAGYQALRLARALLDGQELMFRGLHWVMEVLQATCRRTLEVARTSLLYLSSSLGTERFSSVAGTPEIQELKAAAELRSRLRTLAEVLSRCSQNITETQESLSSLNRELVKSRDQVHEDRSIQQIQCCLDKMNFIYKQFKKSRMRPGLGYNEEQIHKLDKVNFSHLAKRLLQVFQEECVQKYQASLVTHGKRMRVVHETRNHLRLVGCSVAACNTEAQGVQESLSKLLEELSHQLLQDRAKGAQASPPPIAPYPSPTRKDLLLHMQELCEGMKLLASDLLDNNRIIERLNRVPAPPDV

[11] = molecular target: T4, Inhibitor of nuclear factor kappa-B kinase subunit epsilon (Homo sapiens); conditions: at 1 µM
[12] = molecular target: T5, Serine/threonine-protein kinase Nek1 (Homo sapiens) (UniProt Q96PY6); conditions: at 0.1 µM
T5 sequence (whole entry): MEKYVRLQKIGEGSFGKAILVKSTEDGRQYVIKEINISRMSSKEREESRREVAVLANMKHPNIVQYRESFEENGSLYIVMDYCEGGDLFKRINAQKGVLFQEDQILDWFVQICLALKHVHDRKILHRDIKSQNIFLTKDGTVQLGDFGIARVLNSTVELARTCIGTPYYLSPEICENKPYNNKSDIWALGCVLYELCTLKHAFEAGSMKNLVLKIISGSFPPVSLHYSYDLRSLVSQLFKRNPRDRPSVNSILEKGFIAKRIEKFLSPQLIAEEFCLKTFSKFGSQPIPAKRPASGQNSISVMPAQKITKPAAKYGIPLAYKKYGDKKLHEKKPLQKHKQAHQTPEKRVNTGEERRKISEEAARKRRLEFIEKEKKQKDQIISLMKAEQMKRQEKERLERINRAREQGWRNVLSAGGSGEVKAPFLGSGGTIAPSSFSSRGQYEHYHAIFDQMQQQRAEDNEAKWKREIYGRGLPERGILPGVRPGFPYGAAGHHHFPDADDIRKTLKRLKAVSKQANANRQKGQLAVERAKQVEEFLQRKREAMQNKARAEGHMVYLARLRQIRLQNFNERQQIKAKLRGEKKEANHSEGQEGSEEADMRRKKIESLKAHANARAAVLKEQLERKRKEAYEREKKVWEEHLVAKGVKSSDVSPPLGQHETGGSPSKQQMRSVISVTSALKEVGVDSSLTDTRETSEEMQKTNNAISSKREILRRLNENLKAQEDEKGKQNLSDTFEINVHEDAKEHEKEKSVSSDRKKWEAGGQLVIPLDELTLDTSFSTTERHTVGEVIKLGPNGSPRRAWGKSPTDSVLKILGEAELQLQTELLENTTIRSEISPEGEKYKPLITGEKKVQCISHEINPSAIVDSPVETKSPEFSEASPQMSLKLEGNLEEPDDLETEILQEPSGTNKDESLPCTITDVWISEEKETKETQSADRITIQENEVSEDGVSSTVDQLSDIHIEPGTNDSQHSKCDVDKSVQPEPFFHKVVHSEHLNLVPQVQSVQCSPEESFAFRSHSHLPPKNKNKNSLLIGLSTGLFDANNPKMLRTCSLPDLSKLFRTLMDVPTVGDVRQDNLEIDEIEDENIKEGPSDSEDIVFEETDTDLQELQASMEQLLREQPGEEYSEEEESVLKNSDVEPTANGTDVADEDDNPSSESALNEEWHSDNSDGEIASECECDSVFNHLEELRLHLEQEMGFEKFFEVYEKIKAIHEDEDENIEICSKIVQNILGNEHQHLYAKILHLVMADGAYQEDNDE

[13] = molecular target: T5, Serine/threonine-protein kinase Nek1 (Homo sapiens); conditions: at 1 µM
[14] = molecular target: T6, Serine/threonine-protein kinase Nek2 (Homo sapiens) (UniProt P51955); conditions: at 0.1 µM
T6 sequence (whole entry): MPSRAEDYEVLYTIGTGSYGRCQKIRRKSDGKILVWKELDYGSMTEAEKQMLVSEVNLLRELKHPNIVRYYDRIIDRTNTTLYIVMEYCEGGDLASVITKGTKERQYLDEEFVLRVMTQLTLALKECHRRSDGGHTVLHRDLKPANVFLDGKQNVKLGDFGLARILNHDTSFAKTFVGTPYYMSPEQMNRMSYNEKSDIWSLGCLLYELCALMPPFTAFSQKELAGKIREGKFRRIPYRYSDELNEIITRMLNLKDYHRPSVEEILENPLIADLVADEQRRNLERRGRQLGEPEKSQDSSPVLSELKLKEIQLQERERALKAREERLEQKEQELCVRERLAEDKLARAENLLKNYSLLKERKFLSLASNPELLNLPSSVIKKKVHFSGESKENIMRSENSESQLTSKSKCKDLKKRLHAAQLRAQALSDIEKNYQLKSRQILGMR

[15] = molecular target: T6, Serine/threonine-protein kinase Nek2 (Homo sapiens); conditions: at 1 µM
[16] = molecular target: Serine/threonine-protein kinase Nek6 (Homo sapiens) (UniProt Q9HC98); conditions: at 0.1 µM
Chain of Serine/threonine-protein kinase Nek6 (Homo sapiens) (Q9HC98 whole entry): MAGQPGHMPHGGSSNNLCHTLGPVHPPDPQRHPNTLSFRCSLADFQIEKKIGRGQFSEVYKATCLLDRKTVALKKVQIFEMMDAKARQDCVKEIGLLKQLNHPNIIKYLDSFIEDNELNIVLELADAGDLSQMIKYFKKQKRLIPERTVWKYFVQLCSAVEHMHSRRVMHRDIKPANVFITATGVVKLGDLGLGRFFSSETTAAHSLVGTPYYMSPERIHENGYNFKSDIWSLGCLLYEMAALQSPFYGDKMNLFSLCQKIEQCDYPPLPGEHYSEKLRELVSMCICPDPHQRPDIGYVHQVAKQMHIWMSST

[17] = molecular target: Serine/threonine-protein kinase Nek6 (Homo sapiens) (UniProt Q9HC98); conditions: at 1 µM
[18] = molecular target: Serine/threonine-protein kinase Nek7 (Homo sapiens) (UniProt Q8TDX7); conditions: at 0.1 µM
Chain of Serine/threonine-protein kinase Nek7 (Homo sapiens) (Q8TDX7 whole entry, looked up): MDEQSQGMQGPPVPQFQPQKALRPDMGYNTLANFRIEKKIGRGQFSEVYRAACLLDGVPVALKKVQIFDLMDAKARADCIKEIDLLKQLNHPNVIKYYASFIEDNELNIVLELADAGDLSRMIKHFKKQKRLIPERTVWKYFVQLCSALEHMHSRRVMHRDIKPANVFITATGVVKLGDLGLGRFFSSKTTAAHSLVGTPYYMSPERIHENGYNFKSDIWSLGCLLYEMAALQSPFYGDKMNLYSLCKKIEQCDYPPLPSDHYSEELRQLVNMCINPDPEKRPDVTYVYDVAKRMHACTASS

[19] = molecular target: Serine/threonine-protein kinase Nek7 (Homo sapiens) (UniProt Q8TDX7); conditions: at 1 µM
[20] = molecular target: T7, Serine/threonine-protein kinase Nek9 (Homo sapiens) (UniProt Q8TD19); conditions: at 0.1 µM;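 further: reported value is the mean percent inhibition of NEK9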
T7 sequence (whole entry): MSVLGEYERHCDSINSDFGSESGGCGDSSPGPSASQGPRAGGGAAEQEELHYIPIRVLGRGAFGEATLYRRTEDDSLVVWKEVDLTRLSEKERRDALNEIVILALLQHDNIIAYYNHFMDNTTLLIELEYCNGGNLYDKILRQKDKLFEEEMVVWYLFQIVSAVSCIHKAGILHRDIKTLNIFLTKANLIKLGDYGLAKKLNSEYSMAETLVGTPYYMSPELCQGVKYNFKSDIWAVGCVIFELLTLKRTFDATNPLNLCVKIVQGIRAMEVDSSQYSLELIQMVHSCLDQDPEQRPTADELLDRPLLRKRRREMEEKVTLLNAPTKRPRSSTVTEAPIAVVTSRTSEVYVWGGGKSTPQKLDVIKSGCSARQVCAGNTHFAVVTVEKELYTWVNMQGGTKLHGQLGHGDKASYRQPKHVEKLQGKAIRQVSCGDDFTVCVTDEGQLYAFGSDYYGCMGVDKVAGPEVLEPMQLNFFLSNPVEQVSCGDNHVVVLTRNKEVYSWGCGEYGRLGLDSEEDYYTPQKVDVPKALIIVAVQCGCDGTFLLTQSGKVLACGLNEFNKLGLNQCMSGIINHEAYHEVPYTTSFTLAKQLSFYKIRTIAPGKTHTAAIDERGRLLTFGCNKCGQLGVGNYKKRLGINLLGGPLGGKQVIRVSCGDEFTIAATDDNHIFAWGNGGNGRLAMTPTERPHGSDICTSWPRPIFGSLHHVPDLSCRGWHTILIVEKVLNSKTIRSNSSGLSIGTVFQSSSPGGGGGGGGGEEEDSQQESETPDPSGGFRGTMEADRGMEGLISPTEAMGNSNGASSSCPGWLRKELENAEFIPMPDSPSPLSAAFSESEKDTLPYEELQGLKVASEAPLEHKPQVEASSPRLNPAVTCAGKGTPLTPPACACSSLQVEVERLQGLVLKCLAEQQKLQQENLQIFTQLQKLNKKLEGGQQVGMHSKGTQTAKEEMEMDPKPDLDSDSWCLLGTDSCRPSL

Chain of Sphingosine kinase 1 (Homo sapiens) (Q9NYA1 whole entry): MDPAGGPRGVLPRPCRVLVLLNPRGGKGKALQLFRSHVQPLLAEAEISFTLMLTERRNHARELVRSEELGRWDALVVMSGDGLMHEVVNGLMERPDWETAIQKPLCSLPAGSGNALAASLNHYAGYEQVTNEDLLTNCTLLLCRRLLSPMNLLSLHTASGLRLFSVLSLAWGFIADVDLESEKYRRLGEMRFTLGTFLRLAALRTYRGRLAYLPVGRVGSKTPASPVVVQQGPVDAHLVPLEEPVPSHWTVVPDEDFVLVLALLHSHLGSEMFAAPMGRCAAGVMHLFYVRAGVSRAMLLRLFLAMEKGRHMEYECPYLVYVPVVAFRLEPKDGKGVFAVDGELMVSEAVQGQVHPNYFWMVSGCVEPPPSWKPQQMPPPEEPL

Row | Compound | inhibition [1] | inhibition [2] | inhibition [3] | inhibition [4] | inhibition [5] | inhibition [6] | inhibition [7] | inhibition [8] | inhibition [9] | inhibition [10] | inhibition [11] | inhibition [12] | inhibition [13] | inhibition [14] | inhibition [15] | inhibition [16] | inhibition [17] | inhibition [18] | inhibition [19] | inhibition [20]
1 | CCn1c(-c2nonc2N)nc2cncc(C(=O)N3CC[C@H](N)C3)c21 | -5.44% | 0.23% | -0.8% | 3.78% | 3.7% | 14% | 18.8% | 7.24% | 5.79% | 13.8% | 36.1% | 1.89% | 3.47% | 5.3% | 6.1% | 0.64% | 5.91% | 6.16% | 7.48% | 11.8%
2 | Nc1nc(-c2ccc3c(c2)C(=Cc2cc(Br)c(O)c(Br)c2)C(=O)N3)cs1 | -0.49% | -0.01% | 0.02% | 2.7% | 24.1% | 9.67% | 2.3% | 0.26% | 0.06% | -3% | -0.65% | -0.4% | 2.14% | -0.41% | 2.78% | -0.92% | 3.09% | 2.05% | -1.46% | 2.02%
